This note sets out measurements from PubChem BioAssay AID602248 (The Scripps Research Institute Molecular Screening Center, 2012).

Screen size: about 360,000 compounds; about 1,700 (0.47%) were called active. Cut-off read from the data, not from the text of the source: active = activation above about 15%; inactive = the rest. Shown is part of a subset that was picked to be rich in actives.

This test is described as follows: counter-screen for M1 agonists: effect in parental CHO-K1 cells (AID 602248).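 Note: untransfected CHO-K1 host cells lacking M1 receptor as counterscreen.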 The settings on record: Fluo-8 calcium fluorescence, at 3 µM, active compounds read high.
As for `CC(C)N(CC#CCC1(O)c2ccccc2-c2ccccc21)C(C)C`, the activation is 0.55% (inactive).
As to `N=c1ccccn1Cc1ccccc1`, the activation is 15.6% (active).
Turning to `O=C(CCNS(=O)(=O)c1ccccc1)Nc1ccc(Cl)cc1C(=O)c1ccccc1`, the activation is 16% (active).
For the compound `COC(=O)C1=C(c2cccc(OCc3ccccc3)c2)C[C@@H]2CC[C@H]1N2C(=O)NNCc1ccccc1`, the activation was 0.39% (inactive).
As for `CNC(=O)Nc1ccc(C(O)(C(=O)OC)C(F)(F)F)cc1` (stereo not given), the figure is 1.17% (inactive); as for `CCCCCCCCCCCCn1ccc(=N)cc1`, 31.4% (active); as for `Cc1cc(C(=O)OCC(=O)Nc2c(F)cccc2F)c(C)n1C1CC1`, 0.33% (inactive).
As for `CCCn1c(C(=O)c2ccccc2OC)nc2ccccc21`, the figure is -0.18% (inactive); as for `CCN1CCN(c2nc3c(c(=O)[nH]2)CCC3)CC1`, 0.18% (inactive); as for `CN1CCN(C(=S)SCC(=O)Nc2ccc(Cl)cc2C(=O)c2ccccc2)CC1`, 3.53% (inactive).
On to `CCOC(=O)CC1=C(C(=O)OCC)C2(C(=O)N1)C(C(=O)OC)=C(N)Oc1ccccc12` (stereo not given), for which the activation is -0.01% (inactive).
For `CN(C)C(=O)Oc1ccc(OCc2cccc[n+]2C)cc1`, the activation is -0.29% (inactive).
`O=C1NC(=O)C(CCc2ccccn2)(Cc2cccc(Cl)c2Cl)C(=O)N1c1ccc(Br)cc1` (stereo not given): the activation is 4.3% (inactive).
`O=C(COC(=O)c1ccccc1)Nc1ccc(Cl)cc1C(=O)c1ccccc1`: the activation was 0.05% (inactive).
Regarding `CC1=C2C(=O)C3C(CC=C4CC(OC5OC(O)C(O)C(O)C5CO)CCC43C)C2CCC12OC1CC(C)CNC1C2C` (stereo not given), the activation was 1.23% (inactive).
